Activity calls are given as the source filed them.

Among the data in PubChem BioAssay are composite z-score and z-score values, retold here.

The test system of assay [1] is Plasmodium falciparum Sir2 (PF13_0152, Sir2A). The assay is described as follows: Plasmodium falciparum Sir2A binding compounds – biochemical, small-molecule microarray, 635 nm fluorescence, primary screen (AID 1098).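 Further: score merges spot fluorescence intensity with its signal-to-noise ratio.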 To be noted: fluorescence 635 nm, higher = more signal.
Assay [2] in a line: probe aDKK1 binding to arrayed compounds – biochemical, biotinylated probe, 635/667 nm fluorescence, primary screen (AID 1099).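 Further: score merges 667nm spot fluorescence with signal to noise across triplicate slides.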 As to conditions: small-molecule microarray, higher = more signal.
A short description of assay [3]: probe aCHRDL2 binding to arrayed compounds – biochemical, biotinylated probe, 635/667 nm fluorescence, primary screen (AID 1100). To be noted: small-molecule microarray, higher = more signal.
A short description of assay [4]: change in splice reporter luminescence, either direction, cell-based, HEK293, spliceosome inhibition project, primary screen (AID 1101).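 Further: HEK293 cells carrying a splicing-competent luciferase reporter gene; test concentration not given here.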 To be noted: HEK293 splicing luciferase reporter, 24 h, higher = more signal, called active from +8 up or from −8 down. On the technique in general: In a reporter assay the amount or activity of a reporter protein is the signal.
Assay [5] addresses Fibroblast growth factor 10 (Homo sapiens) (UniProt O15520). The assay is described as follows: compounds binding fibroblast growth factor 10 – biochemical, small-molecule microarray, 635 nm fluorescence, primary screen (AID 1102). As to conditions: FGF10 binding, fluorescence 635 nm, higher = more signal.
Assay [6] deals with glycogen synthase kinase-3 (GSK3A per assay name; protocol says GSK3B). The assay is described as follows: compounds binding glycogen synthase kinase-3 – biochemical, small-molecule microarray, 635 nm fluorescence, GSK3A, primary screen (AID 1103). Further: the record names both GSK3A and GSK3B. To be noted: fluorescence 635 nm, higher = more signal.
Assay [7] addresses Epidermal growth factor receptor (Homo sapiens) (UniProt P00533). The assay is described as follows: compounds binding epidermal growth factor receptor – biochemical, small-molecule microarray, 635 nm fluorescence, primary screen (AID 1104).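 Further: score merges 667 nm emission intensity with spot signal to noise over triplicate slides.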 To be noted: EGFR binding, higher = more signal.
Assay [8] addresses Follistatin-related protein 3 (Homo sapiens) (UniProt O95633). The assay is described as follows: compounds binding follistatin-related protein 3 – biochemical, small-molecule microarray, 635 nm fluorescence, primary screen (AID 1105).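 Further: score merges emission near 667 nm and signal to noise per printed spot across three slides.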 To be noted: FSTL3 binding, higher = more signal.
Assay [9] addresses Dickkopf-related protein 1 (Homo sapiens) (UniProt O94907). The assay is described as follows: small molecules binding DKK1 protein – biochemical, small-molecule microarray, 635 nm fluorescence scan, primary screen (AID 1106).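 Further: score merges emission near 667 nm with signal to noise over three replicate slides.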 As to conditions: higher = more signal.
Assay [10] relates to Inhibin beta A chain (activin A). The assay is described as follows: small molecules binding activin A – biochemical, small-molecule microarray, 635 nm fluorescence scan, primary screen (AID 1107).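 Further: mouse activin A protein probed at 4.33 µg/mL on printed slides; score merges bound-protein fluorescence near 667 nm with spot signal-to-noise.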 To be noted: INHBA, higher = more signal.
Assay [11] relates to Human papillomavirus type 1a protein E7 (residues 44-93). The assay is described as follows: small molecules binding HPV E7 44-93 – biochemical, small-molecule microarray, residues 44-93, 635 nm fluorescence, primary screen (AID 1108).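 Further: E7 fragment applied at 1 µg/mL in TBST for 1 h at 4 C; score combines spot fluorescence with its signal to noise ratio.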 As to conditions: fluorescence 635 nm, higher = more signal.
Assay [12] in a line: hepatitis C replication reporter changes, two-sided – Huh7 cells, luciferase reporter, HCV replication inhibitor project, primary screen (AID 1109).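 Further: huh7 hepatoma cells harbouring a luciferase neomycin HCV replicon reporter; luciferase luminescence as measure of HCV replicon replication; test concentration not given here.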 As to conditions: Huh7 HCV replicon luciferase reporter, 48 h; higher = more signal.
Assay [13] addresses Left-right determination factor 2 (Homo sapiens) (UniProt O00292). Description: small molecules binding LEFTY2 protein – biochemical, small-molecule microarray, 635 nm fluorescence scan, primary screen (AID 1110). To be noted: higher = more signal.
Assay [14] addresses Calmodulin-1 (Homo sapiens) (UniProt P0DP23). Description: small molecules binding calmodulin-1 with EGTA – biochemical, small-molecule microarray, Cy5-labelled CALM1, profiling panel (AID 1111).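 Further: labelled calmodulin applied in Tris saline Tween buffer holding calcium plus EGTA and DTT.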 To be noted: Cy5-CALM1 binding fluorescence, higher = more signal.
Assay [15] has the same target. Description: small molecules binding Ca-loaded calmodulin-1 – biochemical, small-molecule microarray, Cy5-labelled CALM1, plus calcium, artefact control for SMM control-protein annotation, profiling panel (AID 1112).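 Further: score merges spot fluorescence with signal to noise from triplicate slides.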 To be noted: Cy5-CALM1 binding fluorescence, higher = more signal.
Assay [16] can be described thus: probe aWnt5a binding to arrayed compounds – biochemical, biotinylated probe, 635/667 nm fluorescence, primary screen (AID 1113).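 Further: score merges 667 nm fluorescence intensity with signal-to-noise per printed feature.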 To be noted: small-molecule microarray, higher = more signal.
A short description of assay [17]: probe aShh binding to arrayed compounds – biochemical, biotinylated probe, 635/667 nm fluorescence, primary screen (AID 1114).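 Further: probe is biotin-labelled aShh protein from a stem cell growth factor screen; measures binding of labelled protein to compounds printed on the slide; score merges feature fluorescence at 667 nm with signal-to-noise.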 To be noted: small-molecule microarray, higher = more signal.
Assay [18] in a line: probe aNog binding to arrayed compounds – biochemical, biotinylated probe, 635/667 nm fluorescence, primary screen (AID 1115).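 Further: probe is biotinylated aNog protein used at 0.15 µg/mL for 1 h at 4 C; z-score combines 667 nm fluorescence of each spot with its signal to noise.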 As to conditions: small-molecule microarray, higher = more signal.
Assay [19] has as its target Torsin-1A-interacting protein 1 (Homo sapiens) (UniProt Q5JTV8). The assay is described as follows: compound microarray binding of lysate hLAP1 – cell lysate, small-molecule microarray, COS7 lysate, 635/667 nm fluorescence, primary screen (AID 1116). To be noted: 635 nm fluorescence, higher = more signal.
The target in assay [20] is Alpha-bungarotoxin (Bungarus multicinctus) (UniProt P60615). The assay is described as follows: compounds binding labelled alpha-BTX control protein – biochemical, small-molecule microarray, Alexa647 label, 635/667 nm fluorescence, artefact control for SMM control protein annotation, profiling panel (AID 1117). To be noted: alpha-BTX-A647 binding fluorescence, higher = more signal.
Chain of Alpha-bungarotoxin (Bungarus multicinctus) (P60615 whole entry, looked up): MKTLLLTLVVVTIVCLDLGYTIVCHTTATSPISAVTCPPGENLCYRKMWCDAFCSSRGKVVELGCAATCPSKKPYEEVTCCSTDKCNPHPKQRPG

Chain of Epidermal growth factor receptor (Homo sapiens) (P00533 whole entry, looked up): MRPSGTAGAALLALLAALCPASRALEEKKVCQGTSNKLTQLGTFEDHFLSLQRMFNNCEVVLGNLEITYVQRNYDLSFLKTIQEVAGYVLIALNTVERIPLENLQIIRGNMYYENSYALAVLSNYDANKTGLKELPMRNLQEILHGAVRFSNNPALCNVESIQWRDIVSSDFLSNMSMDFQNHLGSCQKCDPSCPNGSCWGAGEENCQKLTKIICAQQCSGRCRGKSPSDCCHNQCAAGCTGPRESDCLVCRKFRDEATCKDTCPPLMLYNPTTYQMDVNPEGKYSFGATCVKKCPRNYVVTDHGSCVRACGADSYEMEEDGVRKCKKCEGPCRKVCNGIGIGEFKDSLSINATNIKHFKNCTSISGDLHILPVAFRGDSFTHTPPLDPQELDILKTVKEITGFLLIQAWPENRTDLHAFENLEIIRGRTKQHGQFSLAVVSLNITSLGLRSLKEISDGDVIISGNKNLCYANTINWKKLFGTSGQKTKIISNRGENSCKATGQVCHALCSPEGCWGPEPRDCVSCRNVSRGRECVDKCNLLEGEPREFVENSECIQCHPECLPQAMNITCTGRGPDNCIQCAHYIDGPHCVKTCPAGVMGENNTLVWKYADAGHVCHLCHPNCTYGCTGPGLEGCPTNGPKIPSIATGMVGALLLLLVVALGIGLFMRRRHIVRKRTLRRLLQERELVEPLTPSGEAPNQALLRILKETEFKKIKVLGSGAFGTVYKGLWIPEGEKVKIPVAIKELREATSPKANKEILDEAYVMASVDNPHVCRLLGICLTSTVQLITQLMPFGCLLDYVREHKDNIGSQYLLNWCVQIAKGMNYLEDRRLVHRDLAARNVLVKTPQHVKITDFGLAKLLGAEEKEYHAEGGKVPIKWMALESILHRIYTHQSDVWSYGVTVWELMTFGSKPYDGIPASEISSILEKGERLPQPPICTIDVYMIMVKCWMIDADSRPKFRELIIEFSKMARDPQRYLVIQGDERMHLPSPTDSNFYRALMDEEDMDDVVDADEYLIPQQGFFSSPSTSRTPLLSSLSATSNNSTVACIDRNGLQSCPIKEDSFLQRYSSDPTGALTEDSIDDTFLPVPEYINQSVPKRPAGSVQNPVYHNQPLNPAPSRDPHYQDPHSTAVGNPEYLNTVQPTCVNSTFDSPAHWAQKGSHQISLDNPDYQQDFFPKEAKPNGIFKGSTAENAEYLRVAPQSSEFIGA
Chain of Left-right determination factor 2 (Homo sapiens) (O00292 whole entry, looked up): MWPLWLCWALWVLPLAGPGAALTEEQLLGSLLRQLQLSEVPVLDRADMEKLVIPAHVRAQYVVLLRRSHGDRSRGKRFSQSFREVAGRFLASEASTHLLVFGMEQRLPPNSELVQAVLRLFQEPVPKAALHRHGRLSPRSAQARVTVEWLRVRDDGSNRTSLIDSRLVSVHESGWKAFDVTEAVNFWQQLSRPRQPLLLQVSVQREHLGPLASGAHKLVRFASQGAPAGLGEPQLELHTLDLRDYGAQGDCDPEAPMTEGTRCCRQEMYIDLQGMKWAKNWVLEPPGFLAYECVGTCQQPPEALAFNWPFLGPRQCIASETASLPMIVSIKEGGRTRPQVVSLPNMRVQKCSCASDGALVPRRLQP
Chain of Dickkopf-related protein 1 (Homo sapiens) (O94907 whole entry, looked up): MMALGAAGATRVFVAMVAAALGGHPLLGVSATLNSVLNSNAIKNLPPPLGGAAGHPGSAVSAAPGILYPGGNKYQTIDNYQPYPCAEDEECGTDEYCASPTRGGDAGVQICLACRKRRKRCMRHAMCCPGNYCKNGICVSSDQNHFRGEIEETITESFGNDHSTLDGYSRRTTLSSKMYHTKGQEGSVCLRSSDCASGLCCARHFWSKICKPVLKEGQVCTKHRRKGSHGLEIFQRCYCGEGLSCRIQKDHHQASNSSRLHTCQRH
Chain of Torsin-1A-interacting protein 1 (Homo sapiens) (Q5JTV8 whole entry, looked up): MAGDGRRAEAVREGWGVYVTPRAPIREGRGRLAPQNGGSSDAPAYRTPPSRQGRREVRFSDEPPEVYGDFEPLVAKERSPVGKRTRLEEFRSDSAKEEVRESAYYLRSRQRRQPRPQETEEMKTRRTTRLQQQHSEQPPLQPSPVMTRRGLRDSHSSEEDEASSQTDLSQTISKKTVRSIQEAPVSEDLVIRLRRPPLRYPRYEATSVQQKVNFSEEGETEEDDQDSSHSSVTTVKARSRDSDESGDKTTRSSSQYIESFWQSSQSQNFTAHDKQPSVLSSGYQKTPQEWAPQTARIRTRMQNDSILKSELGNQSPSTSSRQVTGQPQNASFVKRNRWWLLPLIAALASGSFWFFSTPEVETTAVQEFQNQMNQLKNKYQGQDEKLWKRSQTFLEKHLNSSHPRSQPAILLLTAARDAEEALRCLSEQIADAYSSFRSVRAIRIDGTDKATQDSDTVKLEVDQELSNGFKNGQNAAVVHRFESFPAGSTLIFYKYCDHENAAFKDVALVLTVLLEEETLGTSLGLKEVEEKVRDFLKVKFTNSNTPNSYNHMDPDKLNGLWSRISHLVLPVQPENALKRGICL
Chain of Fibroblast growth factor 10 (Homo sapiens) (O15520 whole entry, looked up): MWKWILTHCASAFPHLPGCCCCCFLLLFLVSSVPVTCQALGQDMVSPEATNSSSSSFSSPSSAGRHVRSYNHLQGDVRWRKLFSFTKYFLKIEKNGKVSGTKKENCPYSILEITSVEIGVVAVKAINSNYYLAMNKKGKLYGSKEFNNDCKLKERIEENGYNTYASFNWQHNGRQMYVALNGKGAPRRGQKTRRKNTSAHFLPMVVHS
Chain of Follistatin-related protein 3 (Homo sapiens) (O95633 whole entry, looked up): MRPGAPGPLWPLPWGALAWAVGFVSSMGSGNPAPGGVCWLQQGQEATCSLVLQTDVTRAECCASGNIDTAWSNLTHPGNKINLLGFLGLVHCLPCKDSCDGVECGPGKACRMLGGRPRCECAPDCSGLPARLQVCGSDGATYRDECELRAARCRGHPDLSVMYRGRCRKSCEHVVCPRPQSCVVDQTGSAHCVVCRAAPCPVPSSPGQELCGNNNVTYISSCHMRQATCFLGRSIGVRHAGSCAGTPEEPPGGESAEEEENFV

As for `O=C(CS)NCCCCCCNC(=O)[C@H]1C[C@H]2C(=O)N[C@@H](Cc3ccccc3)C(=O)N2[C@H]1c1cccc(OCCO)c1`, the composite z-score in assay [1] was 1.62; in assay [2], -0.0581; in assay [3], 0.232; in assay [5], 1.51; in assay [6], 1.25; in [7] it was 1.39. The composite z-score is 1.52 in assay [8]; 1.34 in [9]; 0.68 in assay [10]; 1.37 in [11]; 1.23 in [13]; 1.79 in assay [14]. In addition, the composite z-score stood at 0.0164 in [15]; 0.0066 in assay [16]; 0.676 in assay [17]; 0.897 in assay [18]; 1.38 in [19]; 2.44 in assay [20]. For the same compound, the z-score in [4] is 0.479 (inactive); in assay [12], -0.963.

For the compound `C=CCOC(=O)[C@H]1[C@@H]2C(=O)O[C@@H](c3ccccc3)[C@@H](c3ccccc3)N2[C@@H](c2ccc(OCCOC(=O)[C@H]3C[C@H]4C(=O)N[C@@H](Cc5ccccc5)C(=O)N4[C@H]3c3cccc(OCCO)c3)cc2)[C@]12C(=O)Nc1ccc(I)cc12`, the composite z-score was 1.12 in assay [1]; -0.298 in assay [2]; -0.0762 in [3]; 1.24 in assay [5]; 1.28 in assay [6]; 0.536 in assay [7]. In addition, the composite z-score was found to be 1.29 in assay [8]; 0.759 in assay [9]; 0.17 in assay [10]; 1.38 in assay [11]; 0.692 in assay [13]; 0.384 in assay [14]. The composite z-score was 0.334 in [15]; 0.0004 in assay [16]; -0.144 in assay [17]; -0.175 in assay [18]; 1.25 in [19]; 1.35 in assay [20]. Besides, the z-score in assay [4] was 0.959 (inactive); in assay [12], -1.68.

Regarding `COc1c(C)cc(-c2cc3c(c(-c4ccccc4)n2)[Si](C(C)C)(C(C)C)OC3)cc1C`, the composite z-score in assay [1] is 0.0039; in assay [2], 0.068; in assay [3], -0.676; in assay [5], -0.216; in [6], -0.39; in [7], 0.186. Besides, the composite z-score was -0.355 in assay [8]; 0.189 in [9]; 1.08 in assay [10]; -0.689 in assay [11]; -0.0473 in assay [13]; -0.319 in assay [14]. The composite z-score in assay [15] is -0.119; in [16] it was -0.184; in assay [17], -0.153; in assay [18] it was -0.122; in assay [19], -0.16; in [20], 0.857. Besides, the z-score in [4] is -0.0426 (inactive); in assay [12] it was -0.268.

As for `CC(C)(C)OC(=O)CC[C@]1(C(=O)N2CCOCC2)N=C(c2ccc(OCCCO)cc2)O[C@H]1c1ccccc1`, the composite z-score was 1.65 in assay [1]; 0.126 in assay [2]; 0.417 in assay [3]; 1.05 in assay [5]; 0.488 in assay [6]; -0.433 in [7]. In addition, the composite z-score in assay [8] is 0.0033; in assay [9], -0.158; in assay [10] it was 0.456; in assay [11] it was 0.79; in [13], -0.356; in [14], 0.0137. Also, the composite z-score in assay [15] is -0.031; in assay [16] it was -0.0459; in assay [17], -0.27; in assay [18] it was -0.375; in [19], 1.07; in assay [20] it was 0.109. Moreover, the z-score in assay [4] was 0.12 (inactive); in [12], -0.304.

`CN(C)CCCNC(=O)[C@@H]1c2ccccc2C(=O)N(CC23CC4CC(CC(C4)C2)C3)[C@H]1c1ccc(CO)cc1`: the composite z-score in assay [1] is 1.15; in assay [2] it was -0.46; in assay [3] it was 0.296; in assay [5], 1.17; in assay [6] it was 0.98; in assay [7] it was 0.425. Also, the composite z-score was 1.15 in [8]; 0.872 in assay [9]; -0.111 in assay [10]; 1.47 in [11]; 0.832 in assay [13]; 0.309 in assay [14]. The composite z-score in [15] is -0.632; in [16] it was 0.0215; in [17], -0.542; in [18], -0.403; in assay [19], 0.858; in assay [20], 1.65. Moreover, the figures for the z-score in assay [4] and in assay [12] were -0.751 (inactive) and -3.1, respectively.
